We go through 51 compounds from ChEMBL document CHEMBL3988442, “University of Dundee, Small-Polar-MMV Screening Library” (2021).

Among all 48,000 compounds or so, about 13,000 (27%) showed an effect of 50% or more. The list shows a part of the results.

The test system of the assay is Wolbachia pipientis. The experiment in a line: Anti-Wolbachia Cell-Based Screen. In kind it is functional. On the set-up: scale not given: in the data most compounds retested in dose-response had high values. As to conditions: 5 µM.
For `CC(C)c1nccn1CCCNC(=O)c1ccc(-c2cccnc2)nc1`, the “Percent Effect” value is reported as 8.791%.
For the compound `OCc1csc(N2CCCN(Cc3ccc(F)cc3)CC2)n1`, the “Percent Effect” value is recorded as 11.91%.
To `Cc1nc(Oc2ccccc2Cl)sc1C(=O)O` belongs 98.65%.
On to `CCOc1cccc(C(=O)N2CCN(c3nccc(OC)n3)CC2)c1`, for which the “Percent Effect” value is recorded as -0.7298%.
For `O=C(c1cnccn1)N1CCN(Cc2csc(-c3ccccc3)n2)CC1`, the “Percent Effect” value is on record as 5.031%.
As for `Cc1cc(C)n(CC(C)CNC(=O)N(C)Cc2cc(C)on2)n1` (stereo unspecified), the “Percent Effect” value was 9.156%.
As for `COc1ccc(CN(CCC#N)CCN2CCOCC2)cc1OC`, the “Percent Effect” value was found to be 124%.
For the compound `CN(C)CCNc1c(-c2ccccc2)c(=O)c1=O`, the “Percent Effect” value was 102.6%.
The result for `CCN(C)S(=O)(=O)N1CCC(C(O)c2ccc(Cl)cc2)CC1` (stereo unspecified) reads 1.239%.
To `Cc1ccc(NC2CCN(C(=O)Cc3ccc(C)s3)CC2)nn1` belongs 88.11%; to `Cc1ccc(C2CCCN2Cc2nc3c(cnn3C)c(=O)[nH]2)cc1C` (stereo unspecified), 2.271%; to `c1cc(NCc2ccsc2)cc(-c2nnc[nH]2)c1`, -4.767%.
For `Cc1nnc([C@@H]2C[C@H]3CN(C(=O)C4CC4)C[C@H]3O2)[nH]1`, the “Percent Effect” value is given as -12.1%.
The result for `COCc1ccccc1NC(=O)[C@@H]1CCCN1C(=O)c1ccco1` reads 6.983%; that for `O=C(NCCCOc1cccnc1)c1cn(CCc2ccccc2)nn1`, -0.6541%.
To `CN(C)Cc1cn2c(n1)CN(C(=O)Cc1ccsc1)CC2.O=C(O)C(F)(F)F` belongs 96.46%.
In the case of `CC(C)(C)c1ncc2c(n1)CN(C(=O)c1ccc(-n3cnnn3)cc1)C2`, the “Percent Effect” value came to -15.52%.
`CC(=O)N1CCCC(C(=O)N2CCC(=Cc3cccc(F)c3)CC2)C1` (stereo unspecified): the “Percent Effect” value is on record as 11.44%.
To `O=S(=O)(CCc1ccccc1)Cc1nc(C2CC2)no1` belongs 20.48%.
To `O=C(NS(=O)(=O)Cc1ccc(F)cc1)C1CCc2ccccc21` (stereo unspecified) belongs 9.1%; to `CC(=O)N1CCc2nc(N3CCCC3)nc(C)c2C1`, 96.78%; to `CCn1nnc2c1C(COCCN(C)C)CN(S(C)(=O)=O)C2.O=C(O)C(F)(F)F` (stereo unspecified), -1.029%.
For the compound `CN(C(=O)c1ccc[nH]1)C1CC(=O)N(Cc2ccccc2)C1=O` (stereo unspecified), the “Percent Effect” value was -8.622%.
As to `COCC(=O)NCCc1ccc(I)s1`, the “Percent Effect” value is -6.07%.
With `CCn1cnnc1C1CCN(C(=O)COCCc2ccccc2)CC1`, the “Percent Effect” value is given as 1.598%.
The result for `CC(C)c1nnc2n1CCN(C(=O)CN1CCc3sccc3C1)C2` reads 4.372%; that for `Cn1ccnc1CN1CCC2(CC1)CN(c1ccccc1)C(=O)CO2.O=C(O)C(F)(F)F`, -5.115%.
Consider `CC(C)(C)c1nc(CN2CCCC(Cn3cncn3)C2)no1` (stereo unspecified), for which the “Percent Effect” value is recorded as 114.7%.
In the case of `Cc1cccc(CN2CCC3(CCCN(C(=O)NC(C)C)C3)C2=O)n1.O=C(O)C(F)(F)F` (stereo unspecified), the “Percent Effect” value is listed as -6.059%.
Regarding `Cc1nc(-c2ccccc2)nc2c1CCN(Cc1nccn1C)CC2`, the “Percent Effect” value is 118.4%.
For the compound `CN(C)CCOCc1cncc2c1CCN(C(=O)C1CCOCC1)C2.O=C(O)C(F)(F)F.O=C(O)C(F)(F)F`, the “Percent Effect” value was found to be 112.9%.
Turning to `Cc1cnc(N2CCN(C)CC2)nc1-c1ccnn1C`, the “Percent Effect” value is -36.32%.
Turning to `CN(C)c1ncc2c(n1)N(C)CCN(CC1CC1)C2=O`, the “Percent Effect” value came out at 109.4%.
On to `Cc1ccc(C)c(Oc2ccc(CNC(=O)C3CCC(=O)N3)cn2)c1` (stereo unspecified), for which the “Percent Effect” value was -2.356%.
For `CN(Cc1cnn(C)c1)C(=O)c1ccnc(OC2CCC2)c1`, the “Percent Effect” value is -14.79%.
Take `COc1ccc2nnc(CCCC(=O)Nc3nc4c(s3)CCC4)n2n1`: the “Percent Effect” value was 114%.
For the compound `CCc1noc(C(C)N2CCOCC2)n1` (stereo unspecified), the “Percent Effect” value is 1.305%.
`COc1cccc2ccc(CN3CCN(c4ccncc4)CC3)nc12`: the “Percent Effect” value was 12.14%.
`Cc1cc(C)cc(C2(C(=O)NC(C)Cn3ccnc3)CC2)c1` (stereo unspecified): the “Percent Effect” value was -3.779%.
Consider `O=C(O)c1cccnc1CN1CCCCC1CCc1cccs1` (stereo unspecified), for which the “Percent Effect” value came out at 113%.
Take `O=C(c1cscn1)N1CCC2(CCN(S(=O)(=O)c3ccccc3)C2)C1` (stereo unspecified): the “Percent Effect” value is reported as -2.264%.
For `CC(C)c1cc(NCc2csc(C(C)C)n2)nc(N)n1`, the “Percent Effect” value is -18.23%.
In the case of `O=C(Cc1cccs1)NCCNc1nccc(C(F)(F)F)n1`, the “Percent Effect” value is on record as -1.179%.
For `CC(=O)N1CCC2(CC1)COC(COCc1ccccn1)C2.O=C(O)C(F)(F)F` (stereo unspecified), the “Percent Effect” value is recorded as -3.959%.
For `COc1cccc(CN2CCC(c3nnc(-c4cnc(C)cn4)o3)C2)c1` (stereo unspecified), the “Percent Effect” value turned out to be 84.16%.
Consider `CC[C@@]1(O)CCN(C(=O)c2ccsc2)C[C@H]1O`, for which the “Percent Effect” value is given as -12.48%.
To `CCc1cc(N(C)Cc2noc(C(C)C)n2)nc(N2CCOCC2)n1` belongs -7.429%; to `CC(=O)N1CC[C@H]2[C@H](C[C@@H](Cn3cncn3)N2c2nccs2)C1.O=C(O)C(F)(F)F`, 4.075%; to `O=C(c1ccc(=O)[nH]n1)N1CCc2ccccc21`, 6.411%.
As for `Cc1nn(C)c(N(C)C)c1CNC(C)COc1ccccc1F` (stereo unspecified), the “Percent Effect” value is recorded as 101.5%.
Consider `Cc1ccc(S(=O)(=O)N2CCC(c3n[nH]cc3C(=O)N(C)C)CC2)cc1`, for which the “Percent Effect” value came to 124.5%.
